± gives the standard deviation of the averaged measurements. The full data set covers some 6,200 targets. This sample favours those with the largest changes.
Compound: Nc1ncnc2c1ncn2[C@@H]1O[C@H](COP(=O)(O)OP(=O)(O)NP(=O)(O)O)[C@@H](O)[C@H]1O [adenylyl imidodiphosphate]
Assay: NP40-soluble protein abundance relative to vehicle (solubility fold change) (ratio); higher = more soluble protein in presence of AMP-PNP
Summary of the method: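 In three independent experiments, Jurkat crude lysate made by Dounce homogenisation was treated for 10 min at room temperature and then 3 min at 37 °C with eight concentrations ranging from 0.1 to 10 mM. It was then solubilised with 0.8% NP40 plus benzonase for 60 min at 4 °C and ultracentrifuged. The supernatant was TMT-labelled for LC-MS/MS, and each value is the fold change against the detergent-processed vehicle for the same replicate, using vsn-normalised intensities.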

UniProt Q8NHM5, sequence (Q8NHM5 whole entry): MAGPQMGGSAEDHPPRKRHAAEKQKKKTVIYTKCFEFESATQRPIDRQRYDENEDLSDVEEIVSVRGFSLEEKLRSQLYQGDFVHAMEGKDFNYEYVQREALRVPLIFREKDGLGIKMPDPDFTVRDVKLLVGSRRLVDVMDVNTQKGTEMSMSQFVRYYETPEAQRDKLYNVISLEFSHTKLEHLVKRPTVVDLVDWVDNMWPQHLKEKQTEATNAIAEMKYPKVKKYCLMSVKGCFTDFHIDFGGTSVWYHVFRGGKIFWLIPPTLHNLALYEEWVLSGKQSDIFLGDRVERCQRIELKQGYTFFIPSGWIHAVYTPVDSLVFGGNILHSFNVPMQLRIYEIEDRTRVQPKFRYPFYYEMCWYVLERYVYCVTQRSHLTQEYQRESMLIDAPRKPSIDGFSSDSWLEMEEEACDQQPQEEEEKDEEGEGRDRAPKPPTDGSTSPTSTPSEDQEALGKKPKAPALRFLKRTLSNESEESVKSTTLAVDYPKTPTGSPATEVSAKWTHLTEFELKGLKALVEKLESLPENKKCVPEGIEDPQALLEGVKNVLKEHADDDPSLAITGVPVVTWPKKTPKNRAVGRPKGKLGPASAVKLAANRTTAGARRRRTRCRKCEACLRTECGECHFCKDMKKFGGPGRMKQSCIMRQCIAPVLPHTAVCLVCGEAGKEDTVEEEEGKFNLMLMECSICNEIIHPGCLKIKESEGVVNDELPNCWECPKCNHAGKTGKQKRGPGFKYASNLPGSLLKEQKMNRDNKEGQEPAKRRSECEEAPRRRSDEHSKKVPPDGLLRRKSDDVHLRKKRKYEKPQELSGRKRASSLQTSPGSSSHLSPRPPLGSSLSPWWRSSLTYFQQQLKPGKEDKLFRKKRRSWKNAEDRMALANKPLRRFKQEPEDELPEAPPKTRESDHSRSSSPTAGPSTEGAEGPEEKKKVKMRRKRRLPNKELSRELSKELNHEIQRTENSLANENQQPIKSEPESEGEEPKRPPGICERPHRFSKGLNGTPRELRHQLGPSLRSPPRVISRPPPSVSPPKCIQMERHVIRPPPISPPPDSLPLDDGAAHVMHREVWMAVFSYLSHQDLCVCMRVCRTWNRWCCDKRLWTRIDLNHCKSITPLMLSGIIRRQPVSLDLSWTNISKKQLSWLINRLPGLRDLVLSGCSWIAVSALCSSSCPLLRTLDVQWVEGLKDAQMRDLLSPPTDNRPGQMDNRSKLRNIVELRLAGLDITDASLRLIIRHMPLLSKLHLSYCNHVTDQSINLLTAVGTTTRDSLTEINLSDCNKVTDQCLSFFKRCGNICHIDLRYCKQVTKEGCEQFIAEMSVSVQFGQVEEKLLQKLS
UniProt Q6I9Y2, sequence (Q6I9Y2 whole entry): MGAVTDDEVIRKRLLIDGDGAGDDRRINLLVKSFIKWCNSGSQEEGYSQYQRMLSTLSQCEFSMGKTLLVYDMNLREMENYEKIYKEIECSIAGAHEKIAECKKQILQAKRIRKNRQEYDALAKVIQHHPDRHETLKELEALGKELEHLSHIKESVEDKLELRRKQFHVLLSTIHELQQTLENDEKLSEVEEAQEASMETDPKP
UniProt Q15233, sequence (Q15233 whole entry): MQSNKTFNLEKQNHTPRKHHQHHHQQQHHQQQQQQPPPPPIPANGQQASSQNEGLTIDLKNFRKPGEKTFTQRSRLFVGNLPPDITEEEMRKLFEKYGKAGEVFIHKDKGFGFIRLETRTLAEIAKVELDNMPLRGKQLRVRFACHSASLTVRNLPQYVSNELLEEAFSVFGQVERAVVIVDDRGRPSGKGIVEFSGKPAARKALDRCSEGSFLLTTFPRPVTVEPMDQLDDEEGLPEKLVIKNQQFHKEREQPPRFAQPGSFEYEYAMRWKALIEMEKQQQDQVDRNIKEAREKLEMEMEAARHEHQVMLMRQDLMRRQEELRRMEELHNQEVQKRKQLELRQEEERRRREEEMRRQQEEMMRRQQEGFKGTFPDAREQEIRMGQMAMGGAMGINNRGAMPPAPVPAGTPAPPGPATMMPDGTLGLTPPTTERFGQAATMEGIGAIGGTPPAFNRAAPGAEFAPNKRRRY
UniProt Q969F1, sequence (Q969F1 whole entry): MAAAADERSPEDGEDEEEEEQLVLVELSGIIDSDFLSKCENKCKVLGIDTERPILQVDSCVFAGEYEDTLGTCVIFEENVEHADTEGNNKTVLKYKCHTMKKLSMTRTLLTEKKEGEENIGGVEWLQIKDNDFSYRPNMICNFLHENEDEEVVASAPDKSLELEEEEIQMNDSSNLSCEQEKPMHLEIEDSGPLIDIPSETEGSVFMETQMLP
UniProt Q5SSJ5, sequence (Q5SSJ5 whole entry): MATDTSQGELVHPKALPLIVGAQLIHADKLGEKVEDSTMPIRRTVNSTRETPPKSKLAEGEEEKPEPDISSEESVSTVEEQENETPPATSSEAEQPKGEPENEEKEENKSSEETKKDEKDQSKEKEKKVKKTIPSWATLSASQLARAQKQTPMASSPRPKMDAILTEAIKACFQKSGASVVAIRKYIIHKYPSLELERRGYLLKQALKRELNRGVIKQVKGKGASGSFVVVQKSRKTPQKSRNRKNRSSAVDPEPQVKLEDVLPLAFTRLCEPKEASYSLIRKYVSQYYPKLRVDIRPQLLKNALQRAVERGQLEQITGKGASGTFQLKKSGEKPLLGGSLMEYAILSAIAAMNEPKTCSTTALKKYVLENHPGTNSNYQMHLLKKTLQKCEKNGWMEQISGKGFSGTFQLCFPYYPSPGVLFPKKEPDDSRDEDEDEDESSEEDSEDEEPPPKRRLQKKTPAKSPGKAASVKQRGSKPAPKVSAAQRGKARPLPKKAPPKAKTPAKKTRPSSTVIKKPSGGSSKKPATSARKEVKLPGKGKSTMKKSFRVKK
UniProt Q15006, sequence (Q15006 whole entry): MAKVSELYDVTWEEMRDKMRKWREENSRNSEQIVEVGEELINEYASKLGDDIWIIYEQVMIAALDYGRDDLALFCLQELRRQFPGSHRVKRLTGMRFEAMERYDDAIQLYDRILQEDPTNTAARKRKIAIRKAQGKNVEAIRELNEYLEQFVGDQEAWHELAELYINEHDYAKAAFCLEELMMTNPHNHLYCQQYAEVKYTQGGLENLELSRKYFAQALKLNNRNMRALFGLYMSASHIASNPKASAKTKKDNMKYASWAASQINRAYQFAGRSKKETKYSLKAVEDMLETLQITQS
UniProt Q92804, sequence (Q92804 whole entry): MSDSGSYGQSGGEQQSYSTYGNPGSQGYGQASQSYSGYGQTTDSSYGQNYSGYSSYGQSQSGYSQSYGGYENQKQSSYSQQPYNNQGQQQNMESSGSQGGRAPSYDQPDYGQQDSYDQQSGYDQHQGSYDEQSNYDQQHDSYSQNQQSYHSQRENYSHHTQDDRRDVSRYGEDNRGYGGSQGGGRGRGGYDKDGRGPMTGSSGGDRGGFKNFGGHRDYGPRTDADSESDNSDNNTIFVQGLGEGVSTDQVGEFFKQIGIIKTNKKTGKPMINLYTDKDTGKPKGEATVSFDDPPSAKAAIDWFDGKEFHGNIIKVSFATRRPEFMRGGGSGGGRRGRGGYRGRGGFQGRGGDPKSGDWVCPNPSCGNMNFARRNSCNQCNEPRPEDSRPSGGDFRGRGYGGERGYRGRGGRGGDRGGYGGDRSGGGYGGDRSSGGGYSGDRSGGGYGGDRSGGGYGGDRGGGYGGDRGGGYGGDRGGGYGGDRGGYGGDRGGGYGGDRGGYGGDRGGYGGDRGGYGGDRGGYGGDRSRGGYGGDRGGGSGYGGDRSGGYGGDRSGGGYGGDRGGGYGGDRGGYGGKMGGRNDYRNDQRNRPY
UniProt Q8TEQ0, sequence (Q8TEQ0 whole entry): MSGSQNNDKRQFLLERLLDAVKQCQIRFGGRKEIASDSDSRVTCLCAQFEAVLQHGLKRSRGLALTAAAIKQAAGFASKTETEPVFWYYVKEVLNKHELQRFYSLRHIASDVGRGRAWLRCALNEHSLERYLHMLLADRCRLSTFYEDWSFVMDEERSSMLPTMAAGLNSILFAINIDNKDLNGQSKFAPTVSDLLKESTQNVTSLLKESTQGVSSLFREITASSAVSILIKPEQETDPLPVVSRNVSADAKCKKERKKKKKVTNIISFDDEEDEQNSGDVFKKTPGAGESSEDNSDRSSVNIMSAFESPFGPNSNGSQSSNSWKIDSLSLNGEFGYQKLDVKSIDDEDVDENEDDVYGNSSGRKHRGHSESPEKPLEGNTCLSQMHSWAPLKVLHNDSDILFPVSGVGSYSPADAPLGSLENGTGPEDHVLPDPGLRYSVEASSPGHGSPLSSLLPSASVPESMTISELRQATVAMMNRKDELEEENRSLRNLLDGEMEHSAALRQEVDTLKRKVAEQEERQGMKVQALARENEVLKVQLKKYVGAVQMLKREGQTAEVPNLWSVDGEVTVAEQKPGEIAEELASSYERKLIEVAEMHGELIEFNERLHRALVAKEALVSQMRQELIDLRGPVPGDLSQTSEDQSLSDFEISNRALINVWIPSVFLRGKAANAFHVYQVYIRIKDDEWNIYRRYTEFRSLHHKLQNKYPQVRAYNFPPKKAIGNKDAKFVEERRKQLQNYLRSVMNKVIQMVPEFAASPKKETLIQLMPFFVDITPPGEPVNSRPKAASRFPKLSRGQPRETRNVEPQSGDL
UniProt Q5EBL8, sequence (Q5EBL8 whole entry): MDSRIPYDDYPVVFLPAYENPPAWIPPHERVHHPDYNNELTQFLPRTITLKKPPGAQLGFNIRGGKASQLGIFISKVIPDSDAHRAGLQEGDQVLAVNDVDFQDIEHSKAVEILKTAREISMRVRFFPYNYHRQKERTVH
UniProt Q8N5M4, sequence (Q8N5M4 whole entry, one chain of several): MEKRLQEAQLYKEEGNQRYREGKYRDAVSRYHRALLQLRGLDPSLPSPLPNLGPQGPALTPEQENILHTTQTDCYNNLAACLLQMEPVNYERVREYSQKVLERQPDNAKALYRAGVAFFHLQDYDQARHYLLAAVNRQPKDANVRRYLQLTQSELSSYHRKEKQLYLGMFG
UniProt Q6IAA8, sequence (Q6IAA8 whole entry, one chain of several): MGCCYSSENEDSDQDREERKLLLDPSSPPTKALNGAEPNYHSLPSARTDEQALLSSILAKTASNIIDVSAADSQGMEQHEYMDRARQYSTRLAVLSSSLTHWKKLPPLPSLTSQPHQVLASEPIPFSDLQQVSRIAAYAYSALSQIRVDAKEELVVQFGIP

Target	NP40-soluble protein abundance (concentration: 1mM)	NP40-soluble protein abundance (concentration: 2mM)	NP40-soluble protein abundance (concentration: 4mM)	NP40-soluble protein abundance (concentration: 6mM)	NP40-soluble protein abundance (concentration: 8mM)	NP40-soluble protein abundance (concentration: 10mM)
UniProt Q6ZRI6|Q6ZRI6-2|H3BMJ2	0.9914 ± 0.0011	1.01 ± 0.044	1.01 ± 0.018	0.992 ± 0.029	1 ± 0.018	0.99766 ± 5.3e-05
UniProt Q86VP1-2|Q86VP1-4|B8ZZD4	0.977 ± 0.039	1.01 ± 0.026	0.963 ± 0.024	0.935 ± 0.038	0.925 ± 0.033	0.936 ± 0.031
UniProt Q86Y56	0.976 ± 0.045	0.931 ± 0.038	0.977 ± 0.037	1.01 ± 0.022	0.997 ± 0.055	0.991 ± 0.04
UniProt Q13825|Q13825-2	0.995 ± 0.028	1.02 ± 0.025	1.04 ± 0.044	1.03 ± 0.015	1.04 ± 0.057	1.06 ± 0.025
UniProt Q8WZA0|Q8WZA0-2	0.969 ± 0.052	0.957 ± 0.0098	0.928 ± 0.059	0.912 ± 0.044	0.921 ± 0.034	0.859 ± 0.054
MDC1 (UniProt Q14676)	1.13 ± 0.032	1.31 ± 0.086	1.49 ± 0.12	1.86 ± 0.28	2.04 ± 0.41	2.34 ± 0.53
THOC7 (UniProt Q6I9Y2)	1.29 ± 0.045	1.47 ± 0.2	1.57 ± 0.24	1.73 ± 0.39	1.85 ± 0.47	1.93 ± 0.64
UniProt Q8TB61|Q8TB61-2|Q8TB61-3	0.968 ± 0.041	0.969 ± 0.045	0.965 ± 0.045	0.953 ± 0.034	0.951 ± 0.042	0.989 ± 0.019
UniProt Q5M775|Q5M775-2|Q5M775-3|Q5M775-4|Q5M775-5	0.945 ± 0.062	0.89 ± 0.032	0.95 ± 0.05	1.04 ± 0.032	1.01 ± 0.031	0.992 ± 0.059
UniProt Q86W42|Q86W42-2	1.17 ± 0.087	1.25 ± 0.065	1.36 ± 0.11	1.49 ± 0.1	1.65 ± 0.18	1.67 ± 0.27
ANKRD13A (UniProt Q8IZ07)	0.985 ± 0.017	0.981 ± 0.013	1.04 ± 0.029	1.06 ± 0.061	1.04 ± 0.03	1.08 ± 0.047
UniProt Q8WUB8|Q8WUB8-2|Q8WUB8-3|S5FZ81	1.01 ± 0.045	1.04 ± 0.034	1.07 ± 0.023	1.11 ± 0.045	1.08 ± 0.051	1.15 ± 0.061
UniProt Q8NHM5|Q8NHM5-2|Q8NHM5-3|Q8NHM5-4	1.02 ± 0.024	1.034 ± 0.0075	1.04 ± 0.054	1.04 ± 0.04	1.01 ± 0.021	1.04 ± 0.034
UniProt Q92804|Q92804-2	1.07 ± 0.15	1.15 ± 0.031	1.19 ± 0.17	1.27 ± 0.21	1.32 ± 0.13	1.54 ± 0.23
UniProt Q15056-2|Q15056	0.999 ± 0.037	1.03 ± 0.035	0.945 ± 0.14	0.94 ± 0.081	0.929 ± 0.087	0.884 ± 0.21
Q5THR1|Q9H5Z1|Q9H5Z1-2|F2Z2Z2 (UniProt Q9H5Z1)	1.02 ± 0.061	0.96808 ± 0.00094	1.01 ± 0.011	0.987 ± 0.024	0.991 ± 0.022	0.997 ± 0.023
DTX3L (UniProt Q8TDB6)	1.03 ± 0.02	1.01 ± 0.024	1.04 ± 0.059	0.994 ± 0.03	0.996 ± 0.038	0.993 ± 0.022
EMG1 (UniProt Q92979)	1.01 ± 0.03	1 ± 0.014	1.12 ± 0.087	1.19 ± 0.071	1.24 ± 0.096	1.26 ± 0.1
UniProt Q13362-2|Q13362-3|Q13362-4	0.982 ± 0.017	1.04 ± 0.036	0.989 ± 0.018	0.976 ± 0.036	0.948 ± 0.018	0.966 ± 0.043
GTF3C6 (UniProt Q969F1)	1.04 ± 0.045	1.07 ± 0.042	1.04 ± 0.032	0.984 ± 0.018	0.99 ± 0.047	1.01 ± 0.035

Target	NP40-soluble protein abundance (concentration: 1mM)	NP40-soluble protein abundance (concentration: 2mM)	NP40-soluble protein abundance (concentration: 4mM)	NP40-soluble protein abundance (concentration: 6mM)	NP40-soluble protein abundance (concentration: 8mM)	NP40-soluble protein abundance (concentration: 10mM)
UniProt Q8N4N3|Q8N4N3-2	1 ± 0.013	0.996 ± 0.019	0.981 ± 0.027	0.96 ± 0.019	0.981 ± 0.027	0.959 ± 0.017
FAM117B (UniProt Q6P1L5)	0.99 ± 0.022	1.07 ± 0.04	1.01 ± 0.025	1.005 ± 0.01	0.9688 ± 0.0059	1.01 ± 0.022
NONO (UniProt Q15233)	1.09 ± 0.048	1.17 ± 0.064	1.22 ± 0.056	1.39 ± 0.12	1.45 ± 0.15	1.56 ± 0.18
UniProt Q14677|Q14677-2|Q14677-3	0.999 ± 0.026	1.03 ± 0.069	0.983 ± 0.052	1 ± 0.026	0.974 ± 0.03	1.03 ± 0.043
DARS2 (UniProt Q6PI48)	0.939 ± 0.049	0.861 ± 0.12	0.924 ± 0.016	0.918 ± 0.036	0.942 ± 0.021	0.89 ± 0.012
UniProt Q684P5-2|Q684P5-3|Q684P5	1 ± 0.035	1 ± 0.024	0.997 ± 0.051	0.977 ± 0.029	0.963 ± 0.048	0.968 ± 0.026
URB2 (UniProt Q14146)	0.971 ± 0.018	0.9722 ± 0.0054	0.988 ± 0.013	1.05 ± 0.018	1.07 ± 0.023	1.1 ± 0.055
DDX51 (UniProt Q8N8A6)	1.06 ± 0.018	1.09 ± 0.02	1.15 ± 0.059	1.2 ± 0.038	1.24 ± 0.033	1.423 ± 0.014
UniProt Q5EBL8|Q5EBL8-2	1 ± 0.011	1.02 ± 0.023	0.9905 ± 0.0052	1 ± 0.025	1.02 ± 0.03	1.017 ± 0.0054
UniProt Q15642-2|Q15642-3|Q15642-4|W4VSQ9|M0R0F9	1.09 ± 0.014	1.07 ± 0.036	1.07 ± 0.014	1.04 ± 0.054	1.07 ± 0.025	1.06 ± 0.065
LRRC59 (UniProt Q96AG4)	1.11 ± 0.048	1.32 ± 0.3	1.13 ± 0.089	1.15 ± 0.028	1.12 ± 0.052	1.19 ± 0.13
UniProt Q460N5|Q460N5-1	1.02 ± 0.02	0.993 ± 0.046	1.04 ± 0.039	0.9762 ± 0.0066	1.01 ± 0.029	0.9765 ± 0.0028
UniProt Q6IAA8|F5GX19|F5H3Y3|F5H479|H0YFI1	1.02 ± 0.025	1.04 ± 0.028	1.04 ± 0.047	0.992 ± 0.051	0.975 ± 0.017	0.966 ± 0.035
UniProt Q5T3F8|H3BLW6	1 ± 0.052	1.06 ± 0.1	1.01 ± 0.038	1.01 ± 0.019	0.985 ± 0.042	1.01 ± 0.049
CMIP (UniProt Q8IY22)	0.986 ± 0.047	0.964 ± 0.031	0.942 ± 0.029	0.958 ± 0.046	0.935 ± 0.022	0.923 ± 0.043
KBTBD8 (UniProt Q8NFY9)	0.953 ± 0.046	0.944 ± 0.043	0.955 ± 0.035	0.976 ± 0.018	0.973 ± 0.02	0.965 ± 0.025
EXOSC6 (UniProt Q5RKV6)	1.04 ± 0.032	1.03 ± 0.041	1.08 ± 0.018	1.12 ± 0.036	1.14 ± 0.052	1.14 ± 0.074
UniProt Q7Z3B4|Q7Z3B4-3	0.969 ± 0.054	0.9436 ± 0.0042	1 ± 0.064	1.07 ± 0.067	1.13 ± 0.078	1.09 ± 0.11
HP1BP3 (UniProt Q5SSJ5)	0.963 ± 0.042	1.06 ± 0.063	1.03 ± 0.065	1.16 ± 0.017	1.18 ± 0.069	1.39 ± 0.15
SF3A1 (UniProt Q15459)	1.02 ± 0.022	1.05 ± 0.05	1.02 ± 0.014	1.07 ± 0.031	1.07 ± 0.017	1.09 ± 0.031

Target	NP40-soluble protein abundance (concentration: 1mM)	NP40-soluble protein abundance (concentration: 2mM)	NP40-soluble protein abundance (concentration: 4mM)	NP40-soluble protein abundance (concentration: 6mM)	NP40-soluble protein abundance (concentration: 8mM)	NP40-soluble protein abundance (concentration: 10mM)
UniProt Q15006	0.984 ± 0.018	0.9532 ± 0.0062	0.975 ± 0.044	0.989 ± 0.049	1.02 ± 0.028	1.02 ± 0.013
UniProt Q6PI47	0.873 ± 0.06	0.905 ± 0.046	0.947 ± 0.051	1 ± 0.023	1.08 ± 0.047	1.1 ± 0.064
PLA2G15 (UniProt Q8NCC3)	0.991 ± 0.013	0.975 ± 0.013	1.02 ± 0.03	0.986 ± 0.029	0.9922 ± 0.0084	0.979 ± 0.021
IQGAP2 (UniProt Q13576)	0.956 ± 0.027	0.935 ± 0.022	0.94 ± 0.051	0.944 ± 0.029	0.926 ± 0.039	0.932 ± 0.038
NUP210 (UniProt Q8TEM1)	0.992 ± 0.025	0.952 ± 0.025	0.975 ± 0.021	0.972 ± 0.037	1.01 ± 0.029	0.986 ± 0.044
THOC2 (UniProt Q8NI27)	1.36 ± 0.16	1.46 ± 0.2	1.63 ± 0.29	1.87 ± 0.53	2.02 ± 0.6	2.15 ± 0.77
CBLL1 (UniProt Q75N03)	1 ± 0.01	1.04 ± 0.022	1.03 ± 0.045	0.995 ± 0.015	0.976 ± 0.014	0.985 ± 0.016
UniProt Q8N5M4|E9PKV8	0.932 ± 0.054	0.94 ± 0.03	0.91 ± 0.032	0.984 ± 0.064	0.961 ± 0.055	0.938 ± 0.071
UniProt Q71F23	1.05 ± 0.028	1.07 ± 0.034	1.03 ± 0.016	1.02 ± 0.039	1.07 ± 0.013	1.08 ± 0.0087
UniProt Q8TEQ0|Q8TEQ0-2	1.02 ± 0.035	1.03 ± 0.047	1.01 ± 0.029	0.98 ± 0.054	0.969 ± 0.017	0.953 ± 0.021
UniProt Q5H8A4-5	0.979 ± 0.011	0.971 ± 0.019	0.983 ± 0.034	0.92 ± 0.01	0.9558 ± 0.0061	0.952 ± 0.016
PRPF4B (UniProt Q13523)	1.02 ± 0.02	1.01 ± 0.048	1.1 ± 0.037	1.2 ± 0.032	1.26 ± 0.042	1.34 ± 0.067
UniProt Q7L0J3|Q7L0J3-2	1 ± 0.032	1.05 ± 0.072	1.03 ± 0.031	1.02 ± 0.025	1.03 ± 0.033	1.02 ± 0.028
UniProt Q16630-2|Q16630	1.067 ± 0.004	1.12 ± 0.043	1.149 ± 0.0081	1.22 ± 0.025	1.3 ± 0.017	1.51 ± 0.045
THOC5 (UniProt Q13769)	1.36 ± 0.17	1.42 ± 0.23	1.65 ± 0.35	1.84 ± 0.54	2.03 ± 0.65	2.16 ± 0.88
UniProt Q8IYB5-2|Q8IYB5-3	0.988 ± 0.028	0.986 ± 0.011	1.01 ± 0.031	0.995 ± 0.038	0.995 ± 0.025	1.01 ± 0.015
UniProt Q15365	1.031 ± 0.0057	1.04 ± 0.038	1.04 ± 0.033	1 ± 0.02	1.01 ± 0.014	1.01 ± 0.03
PMVK (UniProt Q15126)	0.948 ± 0.0098	0.931 ± 0.018	0.973 ± 0.045	1.04 ± 0.07	1.04 ± 0.061	1.02 ± 0.052
UniProt Q14444|Q14444-2	1.12 ± 0.041	1.22 ± 0.17	1.16 ± 0.064	1.19 ± 0.13	1.19 ± 0.094	1.25 ± 0.08
ARFGAP1 (UniProt Q8N6T3)	1.02 ± 0.021	1.02 ± 0.023	1.02 ± 0.016	1.02 ± 0.023	0.993 ± 0.018	1.01 ± 0.038
